# Screening data: PubChem, National Center for Advancing Translational Sciences (NCATS)
# Shown are actives, neighbours in structure and some others; about 20% of the full set was active somewhere.
# Shiga toxin inh = Shiga toxin inhibition; inhibition, % at 38.7 µM; AID 2315; hit rate 9.2% among 290,000; Vero cells, Shiga toxin protein synthesis inhibition reporter; in the data active = inhibition mostly above about 28%, no sharp cut-off; inactive = mostly below about 43%
# HCMV antiviral = inhibitors of human cytomegalovirus; HFF cells, HCMV-luciferase reporter, 72 h; active compounds read low; activity change, negative = inhibition, % at 57.5 µM; hit rate 4.5% among 410,000; in the data active = activity change below about -60%; inconclusive = no clear call, values can overlap the other calls; inactive = above about -39%
#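 Luciferase read-out from HCMV-luciferase-infected HFFs (MOI 1 PFU/cell) 72 h post infection at 37C; compounds added after 16 h cell attachment; activity normalized between buffer-only basal and Salinomycin (10uM) inhibitor controls.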
# Cycloheximide cs = affects cycloheximide protein synthesis inhibition readout, counter-screen; max response, %; cell reporter, cycloheximide protein synthesis inhibition counterscreen; hit rate 12% among 300,000; AID 2314; in the data active = max response mostly above about 13%, no sharp cut-off; inactive = mostly below about 14%; note: read at 38.3 µM for the half of the compounds with a filed dose
# Pf growth 48h = inhibits P. falciparum growth in the first generation, 48 h; P. falciparum luciferase growth in erythrocytes, 48 h; Potency, µM (doses to about 28.7 µM), usual class: inhibitors; hit rate 5.9% among 310,000; AID 504832
#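 Here the parasites carry a stable luciferase gene and grow inside erythrocytes in Albumax-based RPMI medium with compound for one erythrocytic cycle. Activity is scored as loss of luminescent signal.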
# Pf growth 96h = P. falciparum growth inhibition at 96 hours; P. falciparum luciferase reporter growth, 96 h; Potency, µM (titrated, usually from 28.7 µM), actives largely listed as inhibitors; hit rate 6.9% among 320,000; AID 504834
#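 Parasite growth measured via integrated firefly luciferase reporter in P. falciparum. Infected erythrocytes at 2% hematocrit, 0.05% parasitemia final were treated 96 hours at 37 C under 5% CO2, and luminescence was read.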
# Numbers stand for hits; 0 = inactive; ? = inconclusive; - = no result shown; + = active, no number; [ ] = another dose, or the depositor's remark. Unless noted, calls come from the whole dose curve; as a rule, active = well fitted inhibition curve with a large enough effect; inconclusive = small, poorly fitted or top-dose-only effect, or another doubt; inactive = no such curve, though single readings can be large or run the other way.
SMILES,Shiga toxin inh,HCMV antiviral,Cycloheximide cs,Pf growth 48h,Pf growth 96h
N#Cc1cccc(NC(=O)CNc2cccc(S(=O)(=O)N3CCCCC3)c2)c1,-,?,-,14.7µM,?
O=C(c1cc(S(=O)(=O)N2CCOCC2)ccc1Cl)N1CCc2ccccc2C1,0,0,0,?,0
CC1CN(C(=O)/C=C/c2ccc3c(c2)OCO3)CC(C)O1 (configuration not stated),0,0,0,0,0
CN(C)C(=O)CSc1nnc2sc3ccccc3n12,0,0,0,-,0
CCCNC(=O)c1cc2ccccc2c(=O)o1,57,0,21,0,0
O=C(O)COc1ccccc1/C=N/NC(=O)c1ccc2c(c1)OCCO2,0,0,0,0,?
CN1CCN(CC(O)COC(c2ccc(Cl)cc2)c2ccc(Cl)cc2)CC1 (configuration not stated),0,-80,0,-,9.3µM
COc1ccc(-c2cn3cccnc3n2)cc1F,51.3,0,43.8,0,0
COc1ccccc1CN(C)C(=O)c1ccccc1SCC(=O)N1CCCC1,-,0,-,0,?
CCOc1ccc(C(=O)Nc2cccc3cccnc23)cc1,0,0,0,0,0
CCOC(=O)C1CCCN(C(=O)c2ccc(S(=O)(=O)Nc3ccccc3OC)cc2)C1 (configuration not stated),-,0,-,12µM,?
CCc1nc2c(OCCOc3ccc(F)cc3)cccn2c1N(C)C(=O)c1ccc(C)cc1,-,0,-,-,-
COc1ccc(NC(=O)C(NC(=O)c2ccc(=O)[nH]c2)c2ccccc2)cc1 (configuration not stated),0,0,0,0,?
COc1ccc(S(=O)(=O)Nc2ccc(CC#N)cc2)cc1,0,0,0,0,0
O=C(COc1ccc(Br)cc1Cl)NC1CCCCC1,+,?,36,0,0
O=C(CCN1C(=O)C2C3C=CC(C4CC34)C2C1=O)Oc1cccc2cccnc12 (configuration not stated),0,-95.5,0,?,0
Cc1[nH]c2ccccc2c1C(=O)CSC(=S)N1CCN(C)CC1,0,-62,0,0,?
CCN1CCN(C(=O)c2ccc3c(=O)n(CCc4ccccc4)c(=O)[nH]c3c2)CC1,59,-,20,0,0
CCOC(=O)c1[nH]c2c(c1C)C(=O)CC(c1ccc(OCC)c(OC)c1)C2 (configuration not stated),0,0,0,-,0
Cc1ccc(-n2c(SCC(=O)N3CCOCC3)nnc2-c2cccnc2)cc1,55.9,0,23.7,0,0[5.75 µM]
Cc1ccc(CC(=O)N(Cc2nc(-c3ccc(C)cc3)no2)C(C)C)cc1,-,0,-,-,-
CCC(C(=O)NCc1ccco1)N(C(=O)CNS(=O)(=O)c1ccccc1)C1CCCCC1 (configuration not stated),0,0,0,-,6.57µM
CCOC(=O)c1cccc(NC(=O)C2CCCN(c3nnc(N4CCCC4=O)s3)C2)c1 (configuration not stated),0,0,0,?,?
COc1ccc(CCNC(=O)CN2C(=O)COc3ccccc32)cc1OC,-,0,-,-,-
Cc1nc(C)c(-c2ccc(SCC(=O)Nc3ccccc3F)nn2)s1,-,0,-,-,-
SMILES,Shiga toxin inh,HCMV antiviral,Cycloheximide cs,Pf growth 48h,Pf growth 96h
Cc1ccc(C(=O)Nc2ccc(N3CCN(C(=O)c4ccco4)CC3)cc2)c(Cl)c1,0,0,0,13.1µM,0
Cc1cccc(NCc2ccc(O)c3ncccc23)c1C,0,-96,0,0,0
O=C(NCc1ccc(F)cc1)c1nc(-c2cccs2)no1,0,?,0,0,0[5.75 µM]
CCOC(=S)SCc1cn2ccc(C)cc2n1,0,-65,34,0,?
O=C(CCc1ccccc1)OCCN1CCOCC1,0,0,0,0,10µM
OC(C#CCN1CCCC1)(c1ccccc1)c1ccccc1,0,0,0,?,9.53µM
Cc1cn(-c2cccnc2)c(C)c1CNC[C@H]1O[C@@H](n2cnc3c(N)ncnc32)[C@H](O)[C@@H]1O,-,0,-,-,-
COC(=O)CN1C(=O)Nc2ccc(Br)cc2C1c1ccccc1Cl (configuration not stated),0,-,0,-,-
CCn1c(SCc2nc(-c3ccc(OC)c(OC)c3)no2)nnc1-c1cccs1,0,0,15,?,?
CCOC(=O)c1[nH]c2c(c1Cc1ccccc1)C(=O)CC(c1ccc(Cl)cc1)C2 (configuration not stated),-,0,-,-,-
OC[C@H]1OC(O)[C@H](O)[C@@H](O)[C@@H]1O (some centres not stated),0,-,0,-,-
CCOC(=O)C1CCN(S(=O)(=O)c2cc(C(=O)OC)n(C)c2)CC1,0,0,0,0,0
C/C(=N\Nc1cc(N2CCCCC2)nc(C)n1)c1ccc(Br)cc1,0,-66.6,0,3.7µM,0
O=C1C(Oc2ccccc2)C(c2cccs2)N1Cc1ccc2c(c1)OCO2 (configuration not stated),0,0,0,?,?
CCOCCCNC(=S)N1CCCN(c2nc3cc(C)ccc3cc2C#N)CC1,0,0,0,0,0
CCN(CC)c1ccc(/C=C(\C#N)C(=O)NCc2ccccc2)cc1,0,-,0,?,0
CCc1ccc(NC(=O)C(=O)NCc2ccccn2)cc1,59.7,0,23.9,0,0
N#CCc1ccc(NS(=O)(=O)c2ccc(C3CCCCC3)cc2)cc1,0,-64,0,0,0
O=C(CN1CCN(S(=O)(=O)c2ccc(F)cc2)CC1)Nc1ccc(F)cc1F,37.5,0,60.1,0,?
Cc1ccc(-n2c3nc(=O)[nH]c(=O)c-3cc3cc([N+](=O)[O-])ccc32)cc1C,0,-99,0,0,0
O=C(CCc1ccccc1)NC(=S)Nc1ccccc1Br,51.6,0,0,0,0
CCCOc1ccc(C(=O)Nc2cc(S(=O)(=O)N3CCOCC3)ccc2N2CCOCC2)cc1,-,0,-,11.7µM,?
CC(C)(C)CN1CCNC(=O)C1CC(=O)NCCc1cnn(-c2ccccc2)c1 (configuration not stated),0,0,12,0,0
Cc1cccc(NC(=O)CCNC(=O)c2ccc(Br)cc2)c1,82.0,0,26.1,0,0
CCOc1ccc(/C=N/n2c(C)nc3ccccc3c2=O)cc1,0,-,0,0,0
COc1ccc2nc(NC(=O)CN3CCOCC3)sc2c1,0,0,58,0,-
O=C(Cc1n[nH]c(=O)c2ccccc12)NC(c1ccccc1)c1ccccc1,0,0,16.0,0,?
